An excerpt weighted towards active compounds, which were near 5.7% of everything screened.
rCAG RNA binder: r(CAG) repeat RNA binding. TO-PRO-1 dye displacement fluorescence. 370,000 tested, 1.3% active. inhibition, % at 3 µM;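 active = inhibition above the plate cutoff, the mean of all test compounds on that plate plus 3 SD, cut at about 35% in these data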;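 note: higher means more dye released from RNA so lower well fluorescence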
MPTP inh: inhibitors of mitochondrial permeability transition pore; isolated mouse mitochondria, Ca2+ swelling absorbance, 30 min; inhibition, % at 10 µM; 360,000 tested, 1.4% active;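 active = inhibition of 50% or more, scaled per plate between neutral and stimulator controls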
FAS-TE inh: inhibitors of human fatty acid synthase thioesterase domain | P49327 | recombinant FAS-TE, OMFH fluorogenic substrate, fluorescence endpoint | inhibition, % at 15 µM | 360,000 tested, 0.67% active;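 active = compounds whose normalised, plate-corrected inhibition of enzyme fluorescence in the single-dose primary screen is 50% or more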
NR3A LBD binder: modulates the human NR3A ligand-binding domain; NR3A LBD differential scanning fluorimetry, Tm shift; 0% = protein alone, 100% = glycine-bound protein; 340,000 tested, 2.5% active; AID 1259313; Tm shift relative to glycine control, % at 25 µM;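 active = melting temperature shift of at least 10% of the positive control shift, at one fixed dose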
Myeloid diff MLP: myeloid differentiation induction | 360,000 tested, 1% active | calls only at 10 µM | ER-HoxA9 myeloid progenitors, lysozyme-GFP differentiation, flow cytometry | AID 624256;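 active = normalized GFP-positive differentiation at or above the plate's own cutoff, the solvent-only control mean plus 3 SD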;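 note: cells exposed to compound for four days before flow analysis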
Each line names hits and unclear results; the compound was inactive in the other large screens.

CCCc1c(C(=O)N/N=C/C(C)=C/c2ccccc2)nnn1-c1nonc1N	NR3A LBD binder 34
CC1CCN(Cc2c(C(=O)N/N=C/c3cc(Br)ccc3O)nnn2-c2nonc2N)CC1	NR3A LBD binder 12.9
CC(C(=O)O)c1ccc(C(=O)c2cccs2)cc1 (stereo not given)	none
C/C(CC(=O)Nc1ccc(Cl)c(C(F)(F)F)c1)=N\NC(=O)c1cc2ccccc2cc1O	rCAG RNA binder 50.7, NR3A LBD binder 29.6
C=CCn1c(Cc2cccs2)nnc1SCC(=O)Nc1ccc(C)cc1	none (no result: MPTP inh, FAS-TE inh, NR3A LBD binder, Myeloid diff MLP)
COc1ccc(Cn2cc3c(-c4ccc(F)cc4)nnc-3c3cc(OC)c(OC)cc32)cc1	Myeloid diff MLP active
C=CCNC(=O)c1ccc(-c2nc(-c3ccccc3)cs2)cc1	none
O=C(NC1CCCCC1)C(c1cccc2ccccc12)n1c(=O)c(-c2ccco2)nc2ccccc21 (stereo not given)	rCAG RNA binder 35 (no result: FAS-TE inh, NR3A LBD binder)
COc1ccc(/C=C/c2onc(C)c2S(=O)(=O)N2CCC(C(=O)N3CCCCCC3)CC2)cc1	none
Cc1cc(C)cc(CC(=O)N2CCC2(C)C(=O)NS(=O)(=O)c2ccccc2C)c1 (stereo not given)	none (no result: NR3A LBD binder)
Cc1ccc(-c2nc(N/N=C/c3cccc([N+](=O)[O-])c3)c3ccccc3n2)cc1	NR3A LBD binder 162.7
CN(C)C=Nc1nc2c(Br)ccc(Br)c2cc1C(=O)NCC(C)(C)C	none (no result: MPTP inh, FAS-TE inh, NR3A LBD binder, Myeloid diff MLP)
C=C(C)COc1ccc(-c2[nH]ncc2Oc2ccccc2OCC)c(O)c1	NR3A LBD binder 11
COc1cccc(NC(=O)CN(C)CC(=O)NCC(=O)Nc2ccc(F)cc2)c1	NR3A LBD binder 19
COC(=O)[C@]12C[C@H](CC(=O)NCCCCc3ccccc3)C(=O)N(Cc3cccc4ccccc34)C1=C[C@H](C1CCCC1)O[C@@H]2C	none (no result: MPTP inh, FAS-TE inh, NR3A LBD binder, Myeloid diff MLP)
Cc1ccc(OCC(=O)NNC(=O)c2ccc(NC(=O)C3CC3)cc2)c(C)c1	NR3A LBD binder 28.4
Nc1n[nH]c(N)c1N=Nc1ccccc1F	NR3A LBD binder 32
O=C(Nc1ccc(NC(=S)NC(=O)c2cccs2)cc1)c1ccccc1	NR3A LBD binder 26.0
O=C(Oc1ccc(/C=N/NC(=O)c2ccccc2O)cc1)c1ccccc1	NR3A LBD binder 13
O=C(CSc1nnc(-c2ccc(O)cc2)o1)Nc1ccc2c(c1)OCCO2	none
CCOC(=O)c1sc(N(Cc2ccccc2)C(=O)COC(=O)c2ccccc2O)nc1C	none
CCOc1ccc(OCCOCCOc2ccccc2Cl)cc1	NR3A LBD binder 17.9
CCOP(=O)(OCC)C(NC(=O)Nc1ccc(Cl)cc1)C(N)=O (stereo not given)	none
Cc1ccc(-c2cc(C(=O)Nc3cc(C)ccc3C)[nH]n2)c(O)c1	none
NC(=NCCc1c[nH]c2ccccc12)NC(=O)c1ccc(F)cc1	NR3A LBD binder 38
Cc1ccc(S(=O)(=O)c2cc3c(=O)n4cccc(C)c4nc3n(Cc3ccncc3)c2=N)cc1	NR3A LBD binder 11 (no result: rCAG RNA binder)
Cc1ccncc1CNC(=O)c1ccccc1	none
O=C(COC(=O)CNC(=O)c1cccc([N+](=O)[O-])c1)NCc1ccco1	Myeloid diff MLP active
COc1ccccc1C(=O)NCC(=O)N1CCN(S(=O)(=O)c2ccc3c(c2)OCCO3)CC1	NR3A LBD binder 13
COc1ccc(CNC(=O)CCCn2nc(C)c([N+](=O)[O-])c2C)cc1OC	none
Cc1cc(F)ccc1-c1cc(C(=O)Nc2ccccc2)[nH]n1	none (no result: NR3A LBD binder)
COc1cccc(COC(=O)c2cc(S(=O)(=O)N3CCCCC3)ccc2N2CCOCC2)c1OC	NR3A LBD binder 19
Cc1ccc(NC(=O)[C@H](Cc2c[nH]c3ccccc23)NC(=O)[C@@H]2Cc3ccccc3CN2)c(C)c1	Myeloid diff MLP active
COc1cc(/C=C/c2nc3ccccc3c(=O)[nH]2)cc(Cl)c1O	NR3A LBD binder 26.8
CCC(C)(C(=O)NC1CCCC1)N(Cc1ccco1)C(=O)c1ccccn1 (stereo not given)	none
COc1ccc(Nc2cc(Nc3cccc(OC)c3)ncn2)cc1	NR3A LBD binder 27.4
COc1ccc(OC)c(/C=N/NC(=O)c2cccc3ccccc23)c1	none
O=C(NC1CCCC1)C1CCC(CNS(=O)(=O)c2ccccc2)CC1 (stereo not given)	none
O=C(CSc1nnc(SCc2cccc3ccccc23)s1)Nc1ccc(Oc2ccccc2)cc1	none (no result: MPTP inh, FAS-TE inh, NR3A LBD binder, Myeloid diff MLP)
Cc1ccc(O)c(C=Nc2cc(C)ccc2O)c1	Myeloid diff MLP active (no result: rCAG RNA binder)
CN1CCN(c2ccc(Cl)cc2NC(=O)c2ccc(S(=O)(=O)N(C)C)cc2)CC1	none
COC(=O)[C@]12C[C@H](CC(=O)NCCCN3CCCC3=O)C(=O)N(Cc3cccc4ccccc34)C1=C[C@H](C1CCCC1)O[C@@H]2C	none (no result: MPTP inh, FAS-TE inh, NR3A LBD binder, Myeloid diff MLP)
Cc1ccc(/C=C2\SC(=S)N(CCC(=O)NNS(=O)(=O)c3ccccc3)C2=O)cc1	none (no result: rCAG RNA binder)
Oc1ccc(/C=N/Nc2ncc(Br)cn2)c(O)c1	NR3A LBD binder 31
CCCOC(=O)c1ccc(Oc2cn[nH]c2-c2ccc(O)cc2O)cc1	NR3A LBD binder 34
CC(=O)Nc1ccc2nc(NC(=O)COc3ccccc3Cl)sc2c1	NR3A LBD binder 19.9
O=C(Nc1ccc(-c2csc(Nc3ccccc3)n2)cc1)c1cc([N+](=O)[O-])cc(C(F)(F)F)c1	NR3A LBD binder 24.2
CC(/C=N/NC(=O)c1nnn(-c2nonc2N)c1C(C)C)=C\c1ccccc1	NR3A LBD binder 27
O=C(Nc1ccc(Nc2ccccc2)cc1)c1c(F)c(F)c(F)c(F)c1F	NR3A LBD binder 14.9
NC(=O)C1CCN(C(=O)CC2(CC(=O)O)CCCCC2)CC1	none
O=C(N/N=C\c1ccc(-c2ccc([N+](=O)[O-])cc2)o1)c1ccc2c(c1)OCO2	NR3A LBD binder 31
CCOC(=O)c1cc(-c2cccc([N+](=O)[O-])c2)n[nH]1	NR3A LBD binder 33.3
COc1ccc2c(c1)[n+](=O)c(C(C)=O)c(C)n2[O-]	none
CCS(=O)(=O)Nc1ccc2c(c1)C(=O)N(C)[C@@H]1CC[C@H](CC(=O)N[C@@H]3CCN(Cc4ccccc4)C3)O[C@H]1CO2	none (no result: MPTP inh, FAS-TE inh, NR3A LBD binder, Myeloid diff MLP)
FC(F)(F)COc1nc(OCC(F)(F)F)nc(N2CCN(c3ccccc3)CC2)n1	NR3A LBD binder 12
Cc1cccn2c(=O)c3cc(C(N)=S)c(=N)n(CCCOC(C)C)c3nc12	Myeloid diff MLP active
O=C(O)/C=C/c1ccc(S(=O)(=O)N2CCN(CCN3C(=O)C4C5C=CC(C5)C4C3=O)CC2)cc1 (stereo not given)	none
COc1cc(/C=C(\C#N)c2nc3ccccc3s2)ccc1OCC(=O)Nc1ccccc1	Myeloid diff MLP active (no result: rCAG RNA binder)
CCOc1ccc(C(C)C)cc1S(=O)(=O)Nc1ccc(Cl)cn1	NR3A LBD binder 12
CCn1c2ccccc2c2cc(NC(=O)COC(=O)c3cc(F)ccc3C)ccc21	none (no result: MPTP inh, FAS-TE inh, NR3A LBD binder, Myeloid diff MLP)
Cc1cccc([C@@H]2[C@@H]3C(=O)N(Cc4ccccc4)C(=O)[C@@H]3[C@]3(Cc4ccc(Cl)cc4)C(=O)N(c4ccc(Br)cc4)C(=O)N23)c1	FAS-TE inh 90.3
COc1cc(/C=C(/C#N)C(=O)Nc2ccccc2)ccc1OCc1ccc(C(=O)O)cc1	rCAG RNA binder 40
